Measured values from PubChem BioAssay AID1159580 (chemical genetic matrix, 2015).
Where “and” joins values, the source holds several entries; their conditions need not be identical. Equal values may be shown once. Screen size: about 5,500 compounds; about 2,000 (36%) were called active. About 18% were inconclusive and are not listed. Rule as the data show it: active = normalized growth mostly below about 0.91 (no sharp cut-off); inconclusive = no clear call, values can overlap the other calls; inactive = mostly above about 0.92. The list shows a part of the results. More than one record can exist for a structure, and the calls need not agree.

Assay: chemical genetic growth profiling, strain panel (AID 1159580);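 also: tested at 20 µM; growth read once vehicle control cultures reached saturation at 30 °C; 1 = growth at the plate median or of vehicle wells; lower values mean less growth of the strain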
Details: growth OD

Compound: O=C1CCc2cc(OCCCCc3nnnn3C3CCCCC3)ccc2N1
- normalized growth (S. cerevisiae deletion strains, locus YKL009W, strain mrt4, stronger effect = lower value): 1 (inactive)
- normalized growth (S. cerevisiae deletion strains, locus YKL068W, stronger effect = lower value): 1 (inactive)
- normalized growth (S. cerevisiae deletion strains, locus YKL085W, strain MDH1 (second series), stronger effect = lower value): 1.01 (inactive)
- normalized growth (S. cerevisiae deletion strains, locus YKL085W, strain MDH1, stronger effect = lower value): 1.01 (inactive)
- normalized growth (S. cerevisiae deletion strains, locus YKL160W, strain elf1, stronger effect = lower value): 0.987 (inactive)
- normalized growth (S. cerevisiae deletion strains, locus YKL190W, strain CNB1, stronger effect = lower value): 1.01 (inactive)
- normalized growth (S. cerevisiae deletion strains, locus YKR001C, strain vps1, stronger effect = lower value): 0.993 (inactive)
- normalized growth (S. cerevisiae deletion strains, locus YKR026C, strain gcn3, stronger effect = lower value): 0.979 (inactive)
- normalized growth (S. cerevisiae deletion strains, locus YKR091W, strain srl3, stronger effect = lower value): 0.99 (inactive)
- normalized growth (S. cerevisiae deletion strains, locus YLL001W, strain dnm1, stronger effect = lower value): 0.984 (inactive)
- normalized growth (S. cerevisiae deletion strains, locus YLL026W, stronger effect = lower value): 0.993 (inactive)
- normalized growth (S. cerevisiae deletion strains, locus YLL041C, strain sdh2, stronger effect = lower value): 0.991 (inactive)
- normalized growth (S. cerevisiae deletion strains, locus YLR027C, strain aat2, stronger effect = lower value): 0.978 (inactive)
- normalized growth (S. cerevisiae deletion strains, locus YLR039C, strain RIC1, stronger effect = lower value): 0.972 (inactive)
- normalized growth (S. cerevisiae deletion strains, locus YLR058C, strain SHM2, stronger effect = lower value): 1.01 (inactive)
- normalized growth (S. cerevisiae deletion strains, locus YLR102C, strain apc9, stronger effect = lower value): 0.999 (inactive)
- normalized growth (S. cerevisiae deletion strains, locus YLR113W, strain HOG1, stronger effect = lower value): 0.983 (inactive)
- normalized growth (S. cerevisiae deletion strains, locus YLR221C, strain rsa3, stronger effect = lower value): 0.984 (inactive)
- normalized growth (S. cerevisiae deletion strains, locus YLR258W, strain gsy2, stronger effect = lower value): 0.986 (inactive)
- normalized growth (S. cerevisiae deletion strains, locus YLR262C, strain YPT6 (second series), stronger effect = lower value): 0.876 (inactive)
- normalized growth (S. cerevisiae deletion strains, locus YLR262C, strain YPT6, stronger effect = lower value): 0.998 (inactive)
- normalized growth (S. cerevisiae deletion strains, locus YLR268W, strain sec22, stronger effect = lower value): 0.999 (inactive)
- normalized growth (S. cerevisiae deletion strains, locus YLR320W, strain mms22, stronger effect = lower value): 0.976 (inactive)
- normalized growth (S. cerevisiae deletion strains, locus YLR330W, strain CHS5, stronger effect = lower value): 1.01 (inactive)
- normalized growth (S. cerevisiae deletion strains, locus YLR342W, strain FKS1 (second series), stronger effect = lower value): 0.987 (inactive)
- normalized growth (S. cerevisiae deletion strains, locus YLR342W, strain FKS1, stronger effect = lower value): 0.985 (inactive)
- normalized growth (S. cerevisiae deletion strains, locus YLR357W, strain rsc2, stronger effect = lower value): 0.956 (inactive)
- normalized growth (S. cerevisiae deletion strains, locus YLR370C, strain arc18, stronger effect = lower value): 0.99 (inactive)
- normalized growth (S. cerevisiae deletion strains, locus YLR371W, strain rom2, stronger effect = lower value): 0.995 (inactive)
- normalized growth (S. cerevisiae deletion strains, locus YLR384C, strain iki3, stronger effect = lower value): 0.972 (inactive)
- normalized growth (S. cerevisiae deletion strains, locus YLR418C, strain cdc73, stronger effect = lower value): 1 (inactive)
- normalized growth (S. cerevisiae deletion strains, locus YML016C, strain PPZ1, stronger effect = lower value): 1.01 (inactive)
- normalized growth (S. cerevisiae deletion strains, locus YML032C, strain rad52, stronger effect = lower value): 1.02 (inactive)
- normalized growth (S. cerevisiae deletion strains, locus YML120C, strain ndi1, stronger effect = lower value): 0.994 (inactive)
- normalized growth (S. cerevisiae deletion strains, locus YML124C, strain tub3, stronger effect = lower value): 0.992 (inactive)
- normalized growth (S. cerevisiae deletion strains, locus YMR058W, strain fet3, stronger effect = lower value): 1 (inactive)
- normalized growth (S. cerevisiae deletion strains, locus YMR078C, strain ctf18, stronger effect = lower value): 0.998 (inactive)
- normalized growth (S. cerevisiae deletion strains, locus YMR125W, strain sto1, stronger effect = lower value): 0.999 (inactive)
- normalized growth (S. cerevisiae deletion strains, locus YMR129W, stronger effect = lower value): 0.985 (inactive)
- normalized growth (S. cerevisiae deletion strains, locus YMR205C, strain PFK2, stronger effect = lower value): 0.989 (inactive)
- normalized growth (S. cerevisiae deletion strains, locus YMR223W, strain ubp8, stronger effect = lower value): 0.991 (inactive)
- normalized growth (S. cerevisiae deletion strains, locus YMR231W, strain pep5, stronger effect = lower value): 0.996 (inactive)
- normalized growth (S. cerevisiae deletion strains, locus YMR263W, strain SAP30, stronger effect = lower value): 1.01 (inactive) and 0.0868 (active)
- normalized growth (S. cerevisiae deletion strains, locus YMR307W, strain GAS1, stronger effect = lower value): 0.946 (inactive) and 0.993 (inactive)
- normalized growth (S. cerevisiae deletion strains, locus YNL067W, strain RPL9B, stronger effect = lower value): 1.03 (inactive)
- normalized growth (S. cerevisiae deletion strains, locus YNL071W, strain lat1, stronger effect = lower value): 1 (inactive)
- normalized growth (S. cerevisiae deletion strains, locus YNL128W, strain TEP1, stronger effect = lower value): 1.01 (inactive)
- normalized growth (S. cerevisiae deletion strains, locus YNL153C, strain GIM3, stronger effect = lower value): 1.01 (inactive)
- normalized growth (S. cerevisiae deletion strains, locus YNL175C, strain NOP13, stronger effect = lower value): 1.03 (inactive)
- normalized growth (S. cerevisiae deletion strains, locus YNL183C, strain NPR1, stronger effect = lower value): 0.966 (inactive)
- normalized growth (S. cerevisiae deletion strains, locus YNL197C, strain WHI3, stronger effect = lower value): 1.01 (inactive)
- normalized growth (S. cerevisiae deletion strains, locus YNL209W, strain ssb2, stronger effect = lower value): 0.998 (inactive)
- normalized growth (S. cerevisiae deletion strains, locus YNL224C, strain SQS1, stronger effect = lower value): 1 (inactive)
- normalized growth (S. cerevisiae deletion strains, locus YNL233W, strain BNI4, stronger effect = lower value): 1.01 (inactive)
- normalized growth (S. cerevisiae deletion strains, locus YNL248C, strain rpa49, stronger effect = lower value): 0.999 (inactive)
- normalized growth (S. cerevisiae deletion strains, locus YNL250W, strain rad50, stronger effect = lower value): 0.992 (inactive)
- normalized growth (S. cerevisiae deletion strains, locus YNL271C, strain bni1, stronger effect = lower value): 1 (inactive)
- normalized growth (S. cerevisiae deletion strains, locus YNL298W, strain CLA4, stronger effect = lower value): 1 (inactive)
- normalized growth (S. cerevisiae deletion strains, locus YNL307C, strain MCK1, stronger effect = lower value): 0.982 (inactive)
- normalized growth (S. cerevisiae deletion strains, locus YNL322C, strain KRE1 (second series), stronger effect = lower value): 0.988 (inactive)
- normalized growth (S. cerevisiae deletion strains, locus YNL322C, strain KRE1, stronger effect = lower value): 1.01 (inactive)
- normalized growth (S. cerevisiae deletion strains, locus YNR049C, strain mso1, stronger effect = lower value): 0.998 (inactive)
- normalized growth (S. cerevisiae deletion strains, locus YNR052C, strain pop2, stronger effect = lower value): 1 (inactive)
- normalized growth (S. cerevisiae deletion strains, locus YOL006C, strain TOP1, stronger effect = lower value): 1.01 (inactive)
- normalized growth (S. cerevisiae deletion strains, locus YOL012C, strain htz1): 1.15 (inactive)
- normalized growth (S. cerevisiae deletion strains, locus YOL147C, strain pex11, stronger effect = lower value): 0.991 (inactive)
- normalized growth (S. cerevisiae deletion strains, locus YOR001W, strain rrp6, stronger effect = lower value): 0.992 (inactive)
- normalized growth (S. cerevisiae deletion strains, locus YOR061W, strain CKA2, stronger effect = lower value): 1 (inactive)
- normalized growth (S. cerevisiae deletion strains, locus YOR069W, strain VPS5, stronger effect = lower value): 1 (inactive)
- normalized growth (S. cerevisiae deletion strains, locus YOR070C, strain gyp1, stronger effect = lower value): 0.995 (inactive)
- normalized growth (S. cerevisiae deletion strains, locus YOR080W, strain dia2, stronger effect = lower value): 0.984 (inactive)
- normalized growth (S. cerevisiae deletion strains, locus YOR083W, strain WHI5 (second series), stronger effect = lower value): 0.993 (inactive)
- normalized growth (S. cerevisiae deletion strains, locus YOR083W, strain WHI5, stronger effect = lower value): 0.987 (inactive)
- normalized growth (S. cerevisiae deletion strains, locus YOR106W, strain vam3, stronger effect = lower value): 0.977 (inactive)
- normalized growth (S. cerevisiae deletion strains, locus YOR136W, strain idh2, stronger effect = lower value): 0.983 (inactive)
- normalized growth (S. cerevisiae deletion strains, locus YOR144C, strain elg1, stronger effect = lower value): 0.995 (inactive)
- normalized growth (S. cerevisiae deletion strains, locus YOR184W, strain ser1, stronger effect = lower value): 1.02 (inactive)
- normalized growth (S. cerevisiae deletion strains, locus YOR231W, strain MKK1, stronger effect = lower value): 0.974 (inactive)
- normalized growth (S. cerevisiae deletion strains, locus YOR265W, strain rbl2, stronger effect = lower value): 0.987 (inactive)
- normalized growth (S. cerevisiae deletion strains, locus YOR270C, strain vph1, stronger effect = lower value): 0.991 (inactive)
- normalized growth (S. cerevisiae deletion strains, locus YOR290C, strain snf2, stronger effect = lower value): 1 (inactive)
- normalized growth (S. cerevisiae deletion strains, locus YOR316C, strain cot1, stronger effect = lower value): 1 (inactive)
- normalized growth (S. cerevisiae deletion strains, locus YPL051W, strain arl3, stronger effect = lower value): 0.983 (inactive)
- normalized growth (S. cerevisiae deletion strains, locus YPL055C, strain LGE1, stronger effect = lower value): 1.06 (inactive)
- normalized growth (S. cerevisiae deletion strains, locus YPL078C, strain atp4, stronger effect = lower value): 0.977 (inactive)
- normalized growth (S. cerevisiae deletion strains, locus YPL106C, strain sse1, stronger effect = lower value): 1.01 (inactive)
- normalized growth (S. cerevisiae deletion strains, locus YPL240C, strain hsp82, stronger effect = lower value): 0.982 (inactive)
- normalized growth (S. cerevisiae deletion strains, locus YPL241C, strain CIN2, stronger effect = lower value): 1 (inactive)
- normalized growth (S. cerevisiae deletion strains, locus YPL256C, strain CLN2, stronger effect = lower value): 0.985 (inactive)
- normalized growth (S. cerevisiae deletion strains, locus YPR119W, strain clb2, stronger effect = lower value): 0.998 (inactive)
- normalized growth (S. cerevisiae deletion strains, locus YPR141C, strain kar3, stronger effect = lower value): 1 (inactive)
- normalized growth (S. cerevisiae deletion strains, locus YPR163C, strain tif3, stronger effect = lower value): 0.978 (inactive)
- normalized growth (S. cerevisiae deletion strains, locus YPR167C, strain met16, stronger effect = lower value): 0.996 (inactive)
- normalized growth (S. cerevisiae deletion strains, strain wtn01, stronger effect = lower value): 1.01 (inactive)
- normalized growth (S. cerevisiae strains, strain wild type, stronger effect = lower value): 1.01 (inactive)
